Our source for the inhibition values is PubChem BioAssay AID501 (PCMD, 2006).

The whole screen tested about 62,000 compounds, of which about 35 (0.06%) were called active. Cut-off read from the data, not from the text of the source: active = inhibition above about 32% (passing the limit was not always enough); inconclusive = no clear call, values can overlap the other calls. Many of the other results were omitted from the sample, so actives are more common in it than they were.

In general, inhibition refers to the relative decrease from the control value, in per cent.

This test deals with Cathepsin S (Homo sapiens) (UniProt P25774). The test can be described thus: inhibitors of human cathepsin S, biochemical, compound mixtures (AID 501).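 Note: 0% = enzyme without compound and 100% = blank without enzyme.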 To be noted: recombinant cathepsin S, AMC dipeptide fluorescence, pooled mixtures; stronger effect = higher value;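 tested at 5 µM per compound within 10-compound mixtures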.
Chain of Cathepsin S (Homo sapiens) (P25774 115-331 limits assumed): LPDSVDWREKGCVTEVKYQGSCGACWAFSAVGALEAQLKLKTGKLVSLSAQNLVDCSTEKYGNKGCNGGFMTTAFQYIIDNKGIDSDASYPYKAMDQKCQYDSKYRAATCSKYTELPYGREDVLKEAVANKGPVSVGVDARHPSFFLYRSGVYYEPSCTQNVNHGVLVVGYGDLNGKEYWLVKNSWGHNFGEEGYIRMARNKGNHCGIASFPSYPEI
As to `CSCCC(NS(=O)(=O)/C=C/c1ccccc1)C(=O)N1CCC(C)CC1` (centres undefined), the inhibition was -1.31% (inactive).

For `COc1ccccc1NC(=O)CSc1nnc(Cn2nnc(-c3ccccc3)n2)n1-c1ccccc1`, the inhibition was -0.79% (inactive).

With `CCOc1ccc(NC(=O)CSc2nc3c(c(=O)n2-c2ccccc2OC)SCC3)cc1`, the inhibition was -11.1% (inactive).

`CCOc1ccc(CC(=O)Nc2ccc(S(=O)(=O)Nc3cc(C)on3)cc2)cc1OCC`: the inhibition is -4.34% (inactive).

As to `Cc1cc(N2CCCC2=O)cc(C)c1S(N)(=O)=O`, the inhibition was 14% (inactive).

For the compound `CC1CCCC(N2CCN(C(=O)c3ccc(F)cc3)CC2)C1` (centres undefined), the inhibition was -4.6% (inactive).

`O=C(NC(c1ccccc1)c1ccccc1)N1CCN(CCO)CC1`: the inhibition is 10.9% (inactive).

Take `Cc1nn(-c2ccccc2)c2sc(C(=O)N(Cc3ccco3)C(C)C(=O)NC(C)(C)C)cc12` (centres undefined): the inhibition is 13.8% (inactive).

As to `O=C(C1CCN(CC2CCCCC2)CC1)N1CCCC1`, the inhibition is -3% (inactive).

Regarding `CCOC(=O)C1=C(CC)Nc2ccccc2N=C1NC(=O)c1cccc(S(=O)(=O)N2CCCC2)c1`, the inhibition was -5.2% (inactive).

Consider `O=C(O)C1CC=CCC1C(=O)NCCc1ccccc1` (centres undefined), for which the inhibition was -14.2% (inactive).

Take `CC(NC(=O)c1ccco1)C(=O)Nc1nc(-c2ccccn2)cs1` (centres undefined): the inhibition is 12% (inactive).

Take `CCOC(=O)c1c(C)[nH]c(C)c1C(=O)CSc1nc(N)cc(N)n1`: the inhibition is 5.32% (inactive).

With `Cn1c(=O)[nH]c(=O)c2c1nc(CN(Cc1ccccc1)Cc1ccccc1)n2CCN1CCOCC1`, the inhibition was 2.01% (inactive).

Consider `CCOC(=O)c1sc(=S)n2c1[nH]c(=O)c1ccc(C(=O)OC)cc12`, for which the inhibition was -0.96% (inactive).

As to `Cc1cc(=O)n2nc(N3CCCC(C(=O)NCCC4=CCCCC4)C3)sc2n1` (centres undefined), the inhibition is 19.8% (inactive).

For `O=C(CC(NS(=O)(=O)c1ccc(Cl)cc1)c1ccco1)NC1CCCC1` (centres undefined), the inhibition is -2.72% (inactive).

On to `CC(C)n1c(SCC(=O)Nc2ccccc2N2CCCCC2)nc2c1c(=O)n(C)c(=O)n2C`, for which the inhibition is -0.72% (inactive).

Regarding `CCc1ccccc1NC(=O)c1cccs1`, the inhibition was 8.09% (inactive).

Take `Cc1cc(=O)[nH]c(SCC(=O)N2c3ccccc3CC2C)n1` (centres undefined): the inhibition was 33.4% (inactive).

In the case of `Cc1nnc(N(Cc2ccco2)C(=O)c2ccno2)s1`, the inhibition is -4.35% (inactive).

On to `CCc1nnc(NC(=O)CSc2nnc(-c3ccncc3)n2Cc2ccccc2)s1`, for which the inhibition was 15.4% (inactive).

With `CCOC(=O)CSc1nnc(CNc2ccc(F)cc2)o1`, the inhibition was -5.03% (inactive).

As to `CCOc1ccc(-c2nnc(-c3ccco3)o2)cc1`, the inhibition was -3.01% (inactive).

Consider `Cn1c(=O)cc(SCC(=O)N2CCCC2)c2cc(Cl)ccc21`, for which the inhibition is 1.36% (inactive).

As for `COc1ccc(C)cc1NC(=O)c1[nH]c(C)c(C(C)=O)c1C`, the inhibition is -3.92% (inactive).

`Cc1ccsc1CNn1cnnc1SCc1ccccc1F`: the inhibition was -4.25% (inactive).

With `O=C(CN1CCN(c2ncc(C(F)(F)F)cc2Cl)CC1)Nc1ccc2c(c1)OCO2`, the inhibition was 13.5% (inactive).

Turning to `CC(=O)Nc1nc(C)c(Cc2ccccc2)c(=O)[nH]1`, the inhibition is -3.33% (inactive).

Consider `Cc1nnc(SCCCn2c(N3CCCCC3)nc3c2c(=O)[nH]c(=O)n3C)s1`, for which the inhibition was 37.6% (active).

Take `COc1ccc(N(CC(=O)NC2CCCCCCC2)S(=O)(=O)c2c(C)nn(C)c2C)cc1`: the inhibition was -2.48% (inactive).

Take `Cc1cccc(N2CCN(Cc3c(C)n(C)n(-c4ccccc4)c3=O)CC2)c1C`: the inhibition is -2.31% (inactive).

In the case of `O=C(NCCc1ccco1)c1nn(Cc2ccccc2)c(=O)c2ccccc12`, the inhibition is 11.9% (inactive).

For `Cn1c(C(=O)NCCc2ccsc2)cc2c(=O)n(C)c3ccccc3c21`, the inhibition is -2.9% (inactive).

Turning to `Cc1nc(N2CCCC2C(=O)O)c2oc3ccccc3c2n1` (centres undefined), the inhibition was 8.31% (inactive).

`CC(C)OCCCNC(=O)CNC(=O)c1cccs1`: the inhibition is 15.3% (inactive).

For `Cc1cc(Cl)ccc1N1C(=O)CC(SCCC(=O)O)C1=O` (centres undefined), the inhibition was 1.91% (inactive).

For `CCc1cc(=O)oc2cc(C)cc(OC(C)C(=O)O)c12` (centres undefined), the inhibition is -5.16% (inactive).

For the compound `FC(F)Oc1ccccc1C1CC(c2ccc(Br)s2)Nc2ncnn21` (centres undefined), the inhibition was 1.68% (inactive).

In the case of `CCn1cc(C(=O)N2CCN(Cc3ccc4c(c3)OCO4)CC2)c2cc(OC)c(OC)cc2c1=O`, the inhibition was 0.555% (inactive).

With `CC(C)C[C@H](NC(=O)[C@@H]1O[C@H]1C(=O)O)C(=O)NCCCCN=C(N)N`, the inhibition was 117% (active).

For the compound `CC(C)NS(=O)(=O)c1ccc(OCC(=O)Nc2ccc3c(c2)OCCO3)cc1`, the inhibition is 22.9% (inactive).

Regarding `CC(C)COC(=O)C1C2C=CC3(CN(C(C)c4ccc(Br)cc4)C(=O)C13)O2` (centres undefined), the inhibition was 14.7% (inactive).

For the compound `CC(=O)c1cnc(Nc2nc(C)c3cc(C)ccc3n2)nc1C`, the inhibition is -5.6% (inactive).

For the compound `COC(=O)c1[nH]c2cccc(C)c2c1NC(=O)CN1CCCc2ccccc21`, the inhibition is 51.2% (active).

`CC(NC(=O)CN1CCN(Cc2ccc(Cl)cc2)C1=O)c1ccc2c(c1)OCCO2` (centres undefined): the inhibition was 55.3% (inactive).

Turning to `CC(C)Nc1nc(N(c2ccccc2)c2ccccc2)nc(-n2ccnc2)n1`, the inhibition was -8.9% (inactive).

In the case of `CC1(C)CCCC2=C1CC1C(=O)N(c3ccccc3)C(=O)C1C2` (centres undefined), the inhibition is 8.69% (inactive).

Take `O=C(C1CCCO1)N(Cc1ccccc1)c1ccccc1` (centres undefined): the inhibition is -2.27% (inactive).

Take `COc1ccc(N(C(=O)c2cccnc2)S(=O)(=O)c2ccc3c(c2)n(C)c(=O)n3C)cc1`: the inhibition was -5.68% (inactive).

Regarding `COc1ccc(-n2ncc3c(N4CCc5ccccc54)ncnc32)cc1`, the inhibition is -6.55% (inactive).

Turning to `CC1(C)Cc2ccccc2-c2nnc(-c3cccc(O)c3)n21`, the inhibition is -3.6% (inactive).

`CCOC(=O)C(C)Oc1cccc2c(=O)n(CC(=O)N3CCc4ccccc43)ccc12` (centres undefined): the inhibition is -6.21% (inactive).

Consider `Cc1cnc(NC(=O)CSc2nnc(-c3ccccc3)n2Cc2ccccc2)s1`, for which the inhibition is 11.8% (inactive).

As for `CC(CNC(=O)c1ccc(Br)o1)NC(=O)c1ccc(Br)o1` (centres undefined), the inhibition is 6.17% (inactive).

Take `CCn1c(=O)cc(OCC(=O)NCCCN2CCN(c3cccc(Cl)c3)CC2)c2ccccc21`: the inhibition is 4.46% (inactive).

In the case of `CN1CCN(Cc2c(O)ccc3c2oc(=O)c2ccccc23)CC1`, the inhibition is 6.08% (inactive).

As for `CC1(C)SC2c3ccccc3C(=O)N2[C@@H]1C(=O)NCc1ccco1` (some centres undefined), the inhibition was -3.88% (inactive).

For the compound `O=C(O)C1CCCN(S(=O)(=O)c2cccc3cccnc23)C1` (centres undefined), the inhibition was -4.15% (inactive).

As for `CCOC(=O)C1(c2ccccc2)NC(c2ccc(N(C)C)cc2)C2C(=O)N(C)C(=O)C21` (centres undefined), the inhibition is 12.2% (inactive).

On to `Cn1c(C(=O)NCCCN2CCN(c3cccc(Cl)c3)CC2)cc2c(=O)n(C)c3ccccc3c21`, for which the inhibition was 33% (active).

For the compound `CC1(C)CC(=O)C(C=NCc2cccnc2)=C(O)C1`, the inhibition is -6.24% (inactive).

In the case of `O=C(NCc1ccccn1)Nc1ccc(F)cc1`, the inhibition was 17.6% (inactive).

Turning to `CCOC(=O)CNC(=O)CSc1nnc(COc2ccc(Cl)cc2)n1CC`, the inhibition was 17% (inactive).

For the compound `Cc1ccc(-n2c(SCC(=O)Nc3ccc4c(c3)OCO4)nnc2-c2ccoc2C)cc1`, the inhibition was 7.19% (inactive).

With `CC1(C)CC(CCC(=O)Nc2ccccc2Cl)C(=O)O1` (centres undefined), the inhibition is -3.38% (inactive).

`Cc1nc(NC(=O)CCC(=O)O)sc1C(=O)N(C)C`: the inhibition is -4.56% (inactive).

Regarding `COc1ccccc1C(=O)N1CCN=C1SCc1cccnc1`, the inhibition was 3.41% (inactive).

Turning to `O=S(=O)(NCCNS(=O)(=O)c1ccccc1)c1ccccc1`, the inhibition is -7.43% (inactive).

In the case of `COc1cccc(N(CC(=O)NC2CCCC2)C(=O)Cn2nnc(-c3ccc(C)cc3)n2)c1`, the inhibition is -32.1% (inactive).

Take `Cc1ccccc1N1CC(c2nc3ccccc3[nH]2)CC1=O` (centres undefined): the inhibition was -1.51% (inactive).

For `CCOC(=O)c1c(C)c(C(=O)NCCc2ccc(S(N)(=O)=O)cc2)c(C)n1CC`, the inhibition was -0.765% (inactive).

As for `COc1ccc(CCn2c(NCCCN3CCOCC3)nc3c2c(=O)[nH]c(=O)n3C)cc1`, the inhibition was 5.43% (inactive).

Regarding `C=CCn1c(SCc2cc(C(=O)OC)c(C)o2)nnc1-c1ccncc1`, the inhibition is -3.76% (inactive).

Consider `O=C(NCc1ccco1)c1ccc(CS(=O)(=O)Cc2ccc(F)cc2)o1`, for which the inhibition is -5.21% (inactive).

For `O=C1c2ccccc2C(=O)N1c1ccccc1S(=O)C(F)(F)F` (centres undefined), the inhibition was 16.1% (inactive).

As for `CCOC(=O)c1sc(N(Cc2ccccc2)C(=O)CN2C(=O)CN(C)C2=O)nc1C`, the inhibition is -1.84% (inactive).

In the case of `O=C(Cn1nnc(-c2ccccc2)n1)NCc1ccccc1`, the inhibition is 3.11% (inactive).

For `CCc1cc2c(=O)c(-c3ccon3)c(N)oc2cc1OC`, the inhibition was -1.48% (inactive).

`CC(=O)Nc1cc2ccc(OC(C)=O)cc2oc1=O`: the inhibition is -31.5% (inactive).

Turning to `C=CCN1C(=O)C(O)(CC(=O)c2ccc(Cl)cc2)c2ccccc21` (centres undefined), the inhibition was -18% (inactive).

On to `Cc1c(-c2nn(C)c(=O)c3ccccc23)oc2ccc(F)cc2c1=O`, for which the inhibition was 21.9% (inactive).

In the case of `CCOC(=O)C1CCN(C(=O)C2CCN(S(=O)(=O)CC)CC2)CC1`, the inhibition is 6.47% (inactive).

`COc1ccc(C(=O)Cn2nnc(-c3ccc(N4CCOCC4)cc3)n2)cc1OC`: the inhibition is 8.22% (inactive).

Consider `CCN(C(=O)CSc1ncn[nH]1)c1cccc2ccccc12`, for which the inhibition is 2.39% (inactive).

In the case of `O=C(Cn1cc2c(n1)CCCCC2)NCCN1CCOCC1`, the inhibition was 7.2% (inactive).

Turning to `Cc1cc(C(F)(F)F)nn1-c1nc(-c2ccco2)cc(C(F)(F)F)n1`, the inhibition was 7.66% (inactive).

In the case of `COc1ccc(C(c2nnnn2Cc2cccs2)N2CCN(c3ccccc3)CC2)cc1OC` (centres undefined), the inhibition is -6.06% (inactive).

As for `NC(=O)c1ccsc1NC(=O)c1ccco1`, the inhibition was 7.91% (inactive).

With `COc1cc2ccccc2cc1C(=O)Nc1ccc(S(=O)(=O)Nc2cc(C)on2)cc1`, the inhibition was -7.28% (inactive).

In the case of `COc1ccc(-c2csc(N3CCN(Cc4ccc5c(c4)OCO5)CC3)n2)cc1`, the inhibition is -3.99% (inactive).

As for `CC(=O)Nc1ccc(-c2cn3cccnc3n2)cc1`, the inhibition is -4.08% (inactive).

As to `CCn1ncc(Br)c1C(=O)Nc1cc(C)ccc1F`, the inhibition was 6.74% (inactive).

For `COc1ccccc1N1CCN(c2nc3ccccc3n3nnnc23)CC1`, the inhibition is 8.24% (inactive).
